Test results reported in PubChem BioAssay (NCI).
This is part of a sample that, as a whole, favours compounds with a hit. Of some 83,000 tested, about 20% had one in any assay.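 Method: cells in 96-well plates; compound added at one concentration; 48 h incubation; percent growth measured; values under 10 scored active.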 Values without a mark were called inactive. Activity calls are given as the source filed them.

How the values were obtained:
Assay in all cases: NCI-60 one-dose screen, 48 h (100 = growth as untreated, 0 = no growth, -100 = all killed)
Conditions in all cases: 10 µM
NCI-H23 lung = test system: NCI-H23 lung
NCI-H226 lung = test system: NCI-H226 lung
NCI-H322M lung = test system: NCI-H322M lung
HOP-62 NSCLC = test system: HOP-62 NSCLC
NCI-H460 lung = test system: NCI-H460 lung
HOP-92 NSCLC = test system: HOP-92 NSCLC
A549/ATCC NSCLC = test system: A549/ATCC NSCLC
COLO 205 colon = test system: COLO 205 colon
NCI-H522 lung = test system: NCI-H522 lung
786-0 renal = test system: 786-0 renal

Structure (SMILES) | growth (NCI-H23 lung) | growth (NCI-H226 lung) | growth (NCI-H322M lung) | growth (HOP-62 NSCLC) | growth (NCI-H460 lung) | growth (HOP-92 NSCLC) [%] | growth (A549/ATCC NSCLC) | growth (COLO 205 colon) | growth (NCI-H522 lung) | growth (786-0 renal)
CC1NC(=O)NC1CCCCCC(=O)O (stereo unspecified) | 100% | 103% | 132% | 104% | 111% | 72.9 | 94.9% | 110% |  | 
CN(C)C(=O)Oc1cccc([N+](C)(C)C)c1 | 109% | 92.8% | 129% | 100% | 113% |  | 102% | 109% | 109% | 116%
Cc1nc2ccccc2c(C(=O)O)c1O | 104% | 91% | 117% | 88.3% | 110% |  | 103% |  | 104% | 103%
CN(C)c1ccc2nc3ccc(=N)cc-3sc2c1 | 14.7% | 77.1% | 85.4% | 54.4% | 56.7% |  | 13.6% |  | 14.7% | 66.2%
OCC1OC(OC2C(O)C(CO)OC2(CO)OC2OC(CO)C(O)C(O)C2O)C(O)C(O)C1O (stereo unspecified) | 103% | 115% | 120% | 98.6% | 111% | 90.3 | 98% | 117% |  | 
O=C(O)CCCCNC(=O)c1ccccc1 | 91% | 92.3% | 106% | 90.8% | 106% |  | 98.4% | 108% | 89.4% | 97.5%
CCCC(=O)c1cc(C)ccc1OC | 108% | 99.7% | 126% | 101% | 106% | 81.5 | 111% | 112% |  | 
CCCC[P+](c1ccccc1)(c1ccccc1)c1ccccc1 | 44.4% | 67% | 95.1% | 80.2% | 53.4% |  | 53.7% | 32.2% | 39.6% | 98.9%
CC1=C(/C=C/C(C)=C/C=C/C(C)=C/CO)C(C)(C)CCC1 | 102% | 104% | 105% | 104% | 117% |  | 102% | 110% | 105% | 103%
COc1cc(-c2ccc(NC(=O)NC3CC3)c(OC)c2)ccc1NC(=O)NC1CC1 | 98.3% | 102% | 110% | 101% | 16.2% |  | 26.8% | 103% | -10.3% (active) | 74%
O=c1cc(-c2ccccc2)nc2cc(-c3ccco3)[nH]n12 | 96.5% | 102% | 95.6% | 88.3% | 104% |  | 56.7% | 95.6% | 71.8% | 111%
Cc1ccccc1C1N=C2Oc3ccccc3C=C2C(=O)N1 (stereo unspecified) | 48.7% | 3.49% (active) | 37.4% | 33.3% | 30.6% |  | 33.5% | 0.577% (active) | -32.7% (active) | 37.8%
O=C(N/N=C/c1ccccc1O)Nc1nn[nH]n1 | 106% | 96.4% | 97% | 111% | 102% |  | 108% | 109% | 95.4% | 108%
CCCC(=O)Nc1ccc2c(c1)CN1C(=O)c3ccccc3C1=N2 | 106% | 100% | 99.1% | 104% | 103% |  | 90% | 109% | 106% | 99.2%
CC1SC(N)=NC1=O (stereo unspecified) | 94.8% | 107% | 114% | 79.5% | 115% |  | 102% | 138% | 97.5% | 95.3%
O=[N+]([O-])c1ccc(Sc2ccncn2)c([N+](=O)[O-])c1 | 60% | 55.3% | 106% | 92.4% | 99.3% |  | 122% | 27% | -62.2% (active) | 69.7%
Cc1cc(/C=C/c2ccc3cc(N(C)C)ccc3[n+]2C)c(C)n1-c1ccccc1 | -6.43% (active) | -75.1% (active) | 2.15% (active) | -81.5% (active) | -64.8% (active) |  | -44.9% (active) | -79.5% (active) | -31.7% (active) | -15.9% (active)

Structure (SMILES) | growth (NCI-H23 lung) | growth (NCI-H226 lung) | growth (NCI-H322M lung) | growth (HOP-62 NSCLC) | growth (NCI-H460 lung) | growth (HOP-92 NSCLC) [%] | growth (A549/ATCC NSCLC) | growth (COLO 205 colon) | growth (NCI-H522 lung) | growth (786-0 renal)
CC1=CC(=O)c2ccccc2C1=O | 101% | 101% | 99.2% | 105% | 115% |  | 94.1% | 108% | 114% | 106%
Nc1nc(OCc2ccccc2)c2[nH]cnc2n1 | 93.6% | 96% | 118% | 100% | 107% |  | 105% | 114% | 86.5% | 87.1%
CNS(=O)(=O)c1ccc(Cl)c(Cl)c1 | 110% | 86.4% | 103% | 82.3% | 109% |  | 104% | 114% | 97.8% | 85.9%
CCOC(=O)c1coc(C(=O)OCC)c1C(=O)OCC | 100% | 111% | 120% | 119% | 111% |  | 108% | 128% | 128% | 108%
COC(=O)c1cccnc1 | 95.6% | 98% | 106% | 99.4% | 105% |  | 91.9% | 95.3% | 78.2% | 87.1%
Cc1cc(=O)[nH]c(NN=C2CCCC2)n1 | 122% | 101% | 108% | 105% | 116% |  | 123% | 118% | 103% | 102%
CC(C)(C)c1cc(O)c(C(C)(C)C)cc1O | 96.3% | 67.8% | 100% | 105% | 96.3% |  | 87.4% | 108% | 63.3% | 95.8%
CCCCC1C(=O)N(c2ccccc2)N(c2ccccc2)C1=O | 109% | 95.8% | 99.9% | 99.3% | 114% |  | 106% | 106% | 102% | 98.5%
CC(C)CCCC(=O)O | 106% | 101% | 93.4% | 102% | 102% |  | 105% | 112% | 103% | 116%
COc1cc(C2NC(=O)C(C#N)=C(Nc3cccc(C)c3)S2)ccc1O (stereo unspecified) | 103% | 104% | 106% | 98.1% | 99.5% |  | 32.5% | 119% | 47.5% | 105%
C#CC(C(C)C)N(CCO)CCCC (stereo unspecified) | 120% | 96.6% | 107% | 98.8% | 101% |  | 95.8% | 108% | 107% | 108%
Oc1ccc(O)cc1 | 96.3% | 110% | 106% | 106% | 113% |  | 102% | 112% | -40.8% (active) | 114%
COc1cc2cc(c1Cl)N(C)C(=O)C[C@H](OC(=O)[C@H](C)N(C)C(C)=O)[C@]1(C)O[C@H]1[C@H](C)[C@@H]1C[C@@](O)(NC(=O)O1)[C@H](OC)C=C/C=C(\C)C2 | 31.1% | 3.37% (active) | 31.5% | 14% | 2.87% (active) |  | 38.3% | -51.3% (active) | -60.8% (active) | 10.6%
O=C(O)c1cccc([N+](=O)[O-])c1O | 98.9% | 104% | 97.3% | 96% | 104% |  | 111% | 105% | 101% | 102%
C=CC(O)CCC (stereo unspecified) | 106% | 115% | 103% | 110% | 104% |  | 91.5% | 119% | 99.6% | 105%
Nc1nc(N)c(N=Nc2ccc(C(=O)O)cc2)c(N)n1 | 99.6% | 108% | 104% | 106% | 117% |  | 51.8% | 117% | -5.11% (active) | 107%
O=C(O)C(Cc1ccccc1)C(=O)O | 95.1% | 95.5% | 105% | 118% | 101% |  | 103% | 110% | 106% | 99.4%
